From the supplement of paper PMC9694430
Where a name gives a salt, the structure may show the parent alone.

Assays:
Experiment in all cases: thermal shift delta Tm vs DMSO control; higher = stronger stabilization (binding)
Details in all cases: 12.5 µM; protein concentration 2 µM
[1] = system: LOC_OS04G57630-cb004
Method in brief: (§1)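 Rice kinase domain constructs were expressed in E. coli, purified, and tested by differential scanning fluorimetry with compound added in DMSO. Each well of a 96-well plate held 19.5 μl of 2 μM kinase in 100 mM potassium phosphate pH 7.5, 150 mM NaCl, 10% glycerol and 5 × SYPRO Orange, and fluorescence was read from 25°C to 95°C at 0.05°C/s. The melting temperature shift is the mean of triplicates, taken against protein with DMSO alone after Boltzmann fitting.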

[2] = system: LOC_OS05G07850-cb002
Method in brief: as §1

[3] = system: LOC_OS05G16824-cb004
Method in brief: as §1

[4] = system: LOC_OS05G28520-cb001
Method in brief: as §1

[5] = system: LOC_OS05G30820-cb001
Method in brief: as §1

[6] = system: LOC_OS05G43570-cb004
Method in brief: as §1

[7] = system: LOC_OS06G16330-cb003
LOC_OS06G16330-cb003, sequence (as listed by the source): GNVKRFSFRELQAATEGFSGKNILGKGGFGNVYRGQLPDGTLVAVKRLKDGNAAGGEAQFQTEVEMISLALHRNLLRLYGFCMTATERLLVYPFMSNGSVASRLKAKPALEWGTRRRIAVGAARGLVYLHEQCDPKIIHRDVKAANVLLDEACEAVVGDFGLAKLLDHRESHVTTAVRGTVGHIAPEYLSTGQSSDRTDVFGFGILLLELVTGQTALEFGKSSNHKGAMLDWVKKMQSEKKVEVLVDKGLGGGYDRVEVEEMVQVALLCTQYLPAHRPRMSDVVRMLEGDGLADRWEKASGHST
Method in brief: as §1

[8] = system: T1, LOC_OS06G22820-cb001
T1 sequence (whole entry): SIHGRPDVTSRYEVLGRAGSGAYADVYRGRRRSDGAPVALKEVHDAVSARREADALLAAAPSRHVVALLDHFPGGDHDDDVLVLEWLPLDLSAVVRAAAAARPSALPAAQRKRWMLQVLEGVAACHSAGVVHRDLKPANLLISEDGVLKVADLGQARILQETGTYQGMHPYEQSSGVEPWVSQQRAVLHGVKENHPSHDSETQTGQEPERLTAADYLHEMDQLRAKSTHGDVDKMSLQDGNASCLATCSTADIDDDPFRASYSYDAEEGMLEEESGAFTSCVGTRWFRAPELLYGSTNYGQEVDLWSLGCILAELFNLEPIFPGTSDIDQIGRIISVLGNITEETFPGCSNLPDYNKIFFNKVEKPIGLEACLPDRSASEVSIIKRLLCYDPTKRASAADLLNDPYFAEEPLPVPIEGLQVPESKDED
Method in brief: as §1

[9] = system: LOC_OS07G06570-cb004
Method in brief: as §1

[10] = system: LOC_OS07G07230-cb001
Method in brief: as §1

Structure (SMILES)	thermal shift delta Tm [1] [°C]	thermal shift delta Tm [2] [°C]	thermal shift delta Tm [3] [°C]	thermal shift delta Tm [4] [°C]	thermal shift delta Tm [5] [°C]	thermal shift delta Tm [6] [°C]	thermal shift delta Tm [7] [°C]	thermal shift delta Tm [8] [°C]	thermal shift delta Tm [9] [°C]	thermal shift delta Tm [10] [°C]
Clc1ccc(C2(c3ccc(-c4cn[nH]c4)cc3)CCNCC2)cc1	0.35	1.23	-0.22	0.22	0.51	1.87	0.19	0.61	1.01	0.03
O=C(Cc1ccc(-c2ccc(OCCN3CCOCC3)cc2)cn1)NCc1ccccc1	0.12	0.35	-2.04	0.32	0.37	0.34	-0.02	0.6	0.25	-0.12
CCc1nc(C(N)=O)c(Nc2ccc(N3CCC(N4CCN(C)CC4)CC3)c(OC)c2)nc1NC1CCOCC1 [Gilteritinib (ASP2215)]	5.73	17.4	9.44	1.33	0.92	1.54	15.3	0.74	1.35	0.17
Nc1ncccc1-c1nc2ccc(-c3ccccc3)nc2n1-c1ccc(C2(N)CCC2)cc1 [Miransertib (ARQ 092) HCl]	-0.29	1.08	-5.68	-0.2	0.04	0.09	-0.91	0.24	1.32	0.36
CCn1cc(-c2ccnc3[nH]c(-c4cccc(CN(C)C)c4)cc23)c(-c2ccc(NC(=O)N(C)C)cc2)n1	1.27	8.63	0.47	0.42	0.52	0.64	4.22	0.71	1.35	0.42
O=c1cc(N2CCOCC2)oc2c1ccc1ccccc12	0.45	0.96	1.86	0.42	0.43	0.67	-3.55	0.23	0.63	0.36
Nc1ccc(-c2ccc3ncc4ccc(=O)n(-c5cccc(C(F)(F)F)c5)c4c3c2)cn1 [Torin 2]	0.09	9.25	2.46	0.76	0.48	0.35	2.11	0.56	1.44	0.3
Cc1ccc(C(=O)Nc2cccc(C(F)(F)F)c2)cc1Nc1nc(-c2cccnc2)nc2c1cnn2C	0.31	0.03	-1.61	0.44	0.9	1.18	1.09	0.98	1.07	0.06
CO[C@@H](C)Cn1c(=O)n(C)c2cnc3ccc(-c4cncc(C(C)(C)O)c4)cc3c21	0.18	4.35	-0.98	0.31	0.49	0.43	0.71	0.7	0.91	0.7
COC1(c2sc3c(N4CCOCC4)nc(-c4cnc(N)nc4)nc3c2C)COC1	0.27	5.18	1.1	0.27	0.59	1.45	3.12	0.17	0.85	0.65
c1nc2c(NC3CCCCC3)nc(Nc3ccc(N4CCOCC4)cc3)nc2[nH]1 [Reversine]	3.78	12	11.7	0.53	4.07	1.11	8.57	0.3	1.48	1.02
CC(C)c1cnn2c(NCc3ccccc3)cc(NCCCCCCN)nc12	-0.33	-0.23	-2.84	0.27	0.42	0.43	-0.05	0.96	1.35	0.18
COc1cc2ncnc(Nc3ccc(Oc4ccccc4)cc3C)c2cc1OC	0.31	8.78	-9.65	0.23	0.05	-0.01	2.86	0.95	1.5	0.54
CN(c1ccccc1CNc1nc(Nc2ccc3c(c2)CC(=O)N3)ncc1C(F)(F)F)S(C)(=O)=O	3.74	11.3	11.6	2.32	4	0.97	7.19	-0.04	1.23	0.27
CN1CCN(c2ccc(Nc3cc(-c4cccc(-n5ccc6cc(C7CC7)cc(F)c6c5=O)c4CO)cn(C)c3=O)nc2)CC1	0.45	2.96	0.67	0.6	0.63	0.46	0.74	0.59	1.21	0.61
COc1cc2ccc(=O)oc2cc1O [Scopoletin]	-0.06	0.76	2.23	-0.1	0.06	-0.08	-0.43	0.22	1.13	0.87
CCCNC(=O)c1cn2ncnc(Nc3cc(C(=O)NC4CC4)ccc3C)c2c1C	0.07	0.14	-4.13	0.31	0.52	0.2	-0.22	0.62	1.15	0.61
O=C1NC(=O)/C(=C/c2ccc(-c3ccc(F)cc3O)o2)S1	1.54	6.53	3.79	1.52	1.01	2.03	3.28	2.41	1.83	0.13
Cn1c(=O)c(Oc2ccc(F)cc2F)cc2cnc(NC(CCO)CCO)nc21	-0.25	0.33	-2.67	0.51	0.63	0.19	-0.27	0.72	1.46	0.54

Structure (SMILES)	thermal shift delta Tm [1] [°C]	thermal shift delta Tm [2] [°C]	thermal shift delta Tm [3] [°C]	thermal shift delta Tm [4] [°C]	thermal shift delta Tm [5] [°C]	thermal shift delta Tm [6] [°C]	thermal shift delta Tm [7] [°C]	thermal shift delta Tm [8] [°C]	thermal shift delta Tm [9] [°C]	thermal shift delta Tm [10] [°C]
Cc1cc2c(F)c(Oc3ncnn4cc(OC[C@@H](C)O)c(C)c34)ccc2[nH]1	0.32	2.97	-0.74	0.85	0.47	-0.02	0.19	0.53	0.51	0.51
CCc1cccc(CC)c1NC(=O)N1Cc2[nH]nc(NC(=O)c3ccc(N4CCN(C)CC4)cc3)c2C1	0.89	5.74	1.16	0.11	0.78	0.47	2.93	1.47	1.26	0.12
Cc1[nH]nc2ccc(-c3cncc(OC[C@@H](N)Cc4ccccc4)c3)cc12	0.79	6.97	1.39	0.6	0.56	1.24	0.93	0.49	0.93	0
O=C(/C=C/c1ccc(O)c(O)c1)c1ccc(O)cc1O [Butein]	2.45	8.49	4.48	1.45	0.81	1.93	4.87	2.16	1.46	0.82
CC1=C(C(=O)Nc2cc3cn[nH]c3cc2F)C(c2ccc(C(F)(F)F)cc2)CC(=O)N1 (stereo not given)	-0.15	0.48	-6.69	-0.3	0.33	1.08	-0.13	0.24	0.71	0.37
O=c1cc(N2CCOCC2)oc2c(-c3cccc4c3sc3ccccc34)cccc12	-0.76	0.31	-2.7	0.25	0.1	-0.66	-1.48	0.17	0.25	-0.42
O=C(Nc1ccccc1C(=O)NC1CCCCNC1=O)c1cc2ccccc2s1 (stereo not given)	0.09	0.55	-1.58	0.54	0.1	0.18	-0.39	0.25	1.21	0.41
CCn1c(-c2nonc2N)nc2c(C#CC(C)(C)O)ncc(OC[C@H]3CCCNC3)c21	0.06	0.29	-1.28	0.27	0.49	1.47	-0.37	0.88	0.7	0.32
CCCCCCCCCCCCc1ccc(S(=O)(=O)Nc2nncs2)cc1	-0.02	0.11	-2.07	0.11	0.45	0.64	0.11	0.75	1.23	0.24
C[C@@H](N)[C@H]1CC[C@H](C(=O)Nc2ccncc2)CC1	0.06	0.75	1.53	0.81	0.41	0.43	0.4	0.94	0.98	0.08
Cn1cc(-c2ccc3nnc(C(F)(F)c4ccc5ncccc5c4)n3n2)cn1	0.16	1.31	0.65	0.54	0.28	0.51	1.54	0.92	1.14	-0.03
Cc1ccc(NC(=O)c2cccc(N(C)C)c2)cc1NC(=O)c1ccc(O)cc1	0.32	0.13	0.14	0.63	0.58	0.61	0.4	0.59	0.77	0.22
CN1CCN(c2ccc3nc(-c4c(N)c5c(F)cccc5[nH]c4=O)[nH]c3c2)CC1 [Dovitinib (TKI-258) Dilactic Acid]	3.62	8.93	15.7	1.54	1.04	1.01	6.51	0.63	1.1	0.06
O=C(NOCC(O)CO)c1cc(Br)c(F)c(F)c1Nc1ccc(I)cc1F (stereo not given)	0.44	0.69	0.91	0.42	0.68	0.96	0.65	1.13	1.14	-0.63
O=c1ccc2ccc(O)c(O)c2o1 [Daphnetin]	0.17	0.01	-3.57	0.77	0.79	0.83	0.25	0.83	1.31	-0.12
CCCCCCCCCCCCCCCCOP(=O)([O-])OCC[N+](C)(C)C [Miltefosine]	-0.37	-1.01	-3.83	-3.02	-0.84	-1.92	-5.12	-0.23	-2.61	-2.12
O=C1NC(=O)/C(=C/c2ccc3nccc(-c4ccncc4)c3c2)S1	1.23	8.62	0.06	0.11	0.15	0.36	3.51	0.22	1.03	0.79
Cc1nc(Nc2cnn(C3CCNCC3)c2)nc2c1N(C)C(=O)c1cc3ccccc3cc1N2C	0.88	6.28	3.82	0.38	0.47	0.33	1.66	0.22	0.49	0.2
N#Cc1c(Oc2ccc(F)c(NC(=O)Cc3cccc(C(F)(F)F)c3)c2)ccc2nc(NC(=O)C3CC3)sc12	0.09	0.32	-2.82	0.59	0.49	0.4	0.5	0.74	1.21	0.32
